Screening data deposited in PubChem by National Center for Advancing Translational Sciences (NCATS).
uPA generation – inhibitors of cell surface uPA generation | 0.31% of 330,000 active | cell surface uPA generation assay, qHTS | Potency, µM (titrated, usually from 38.3 µM), for the others: top-dose activity change, negative = inhibition, most hits filed as inhibitors; active means well fitted inhibition curve with a large enough effect; inconclusive means small, poorly fitted or top-dose-only effect; inactive means no such curve, though single readings can be large or run the other way; tested in mouse RAW 264.7 cells; further: potency means the concentration at half of the fitted maximal effect; on the % scale 0 is the no-effect control and ±100 the full control effect; nearly all actives have a fitted effect of over 55% in size
TGFb SMAD3 inh – blocks TGF-b signaling; HepG2 CAGA-GFP TGF-b/SMAD3 reporter, GFP fluorescence, 18 h; TGF-beta stimulated, 500 pg/mL final; Potency, µM (top dose mostly 46.1 µM), without a hit: top-dose activity, negative = inhibition, actives largely listed as inhibitors; 1.2% of 410,000 active; further: potency means the concentration at half of the fitted maximal effect; on the % scale 0 is the no-effect control and ±100 the full control effect; nearly all actives have a fitted effect of over 65% in size
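HEPG2 CAGA-GFP, 1000 cells/well; 2 h settle, 37 C; cpd via pin tool; TGF-b 500 pg/mL final; 18 h, 37 C; GFP imaging ex488/em500-530; %Activity normalised to -TGF-b and +DMSO controls; CRC fit, curve class.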
HepG2 tox – kills HepG2 cells in TGF-b inhibitor counter-screen; HepG2 CAGA-GFP viability, ATP luminescence, 18 h; 0.76% of 410,000 active; Potency, µM (top dose mostly 46.1 µM), for inactives: at the top dose activity change, negative = cytotoxicity, actives largely listed as cytotoxic; further: potency means the concentration at half of the fitted maximal effect
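CellTiter-Glo luminescence gave cytotoxicity after 18 hours at 37 degrees C. The cells were HepG2 CAGA-GFP in 1% FBS DMEM, stimulated with 500 pg/mL TGF-beta after compound addition. %Activity was normalised to no-cell wells (complete cell-killing) and DMSO (no toxicity), and curves were fitted and classified.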
ATXN2 expr inh – ATXN2 expression inhibition; Potency, µM (doses to about 57 µM), without a hit: top-dose activity change, negative = inhibition, usual class: inhibitors; HEK-293 ATXN2-luciferase reporter, luminescence, 24 h; 0.72% of 360,000 active; AID 1745845; further: potency means the concentration at half of the fitted maximal effect; on the % scale 0 is the no-effect control and ±100 the full control effect; nearly all actives have a fitted effect of over 55% in size
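qHTS (up to 57 uM final) was run with 24 h compound exposure of reporter cells at 37 °C. Each well was multiplexed: SteadyGlo luminescence measured ATXN2-luciferase expression after a fluorogenic Gly-Phe-AFC viability readout (25 uM final).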
ATXN viability – reduces viability in counter-screen for ATXN expression inhibitors. S2 cells (HEK-293 line with an ATXN2-luciferase reporter) viability, CellTiter-Fluor protease fluorescence, 24 h. Potency, µM (doses to about 56.7 µM), hits mostly cytotoxic. 0.49% of 400,000 active. AID 651635; further: potency means the concentration at half of the fitted maximal effect; nearly all actives have a fitted effect of over 40% in size
Giardia killer – kills Giardia lamblia. Giardia lamblia trophozoite viability. activity change, % at 7.66 µM, hits read low. 0.15% of 340,000 active. AID 540267; in the data active means activity change below about -80%; inconclusive means between about -30% and that limit;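 further: parasites exposed to compound for two days anaerobically before the ATP read; on the % scale 0 is the no-effect control and ±100 the full control effect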
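Anaerobic 48 hrs incubation at 37 deg C of 100 trophozoites/well with test compounds; ATPLite 1-Step luminescence, 15-30 min RT, reports cellular ATP as viability.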
Starred values were filed as active, the others as inactive; i = inactive; ? = inconclusive; . = not tested or not shown; ! = not active in a repeat. Rows were chosen to be rich in hits. Some 2.6% of all compounds tested hit in one or more screens of this group. Unless noted, the call rests on the fitted dose curve; in most records, active means well fitted curve in the direction sought with a large enough effect; inconclusive means small, poorly fitted or top-dose-only effect, or another doubt; inactive means no such curve, though single readings can be large; an effect the other way counts as inactive or inconclusive.

SMILES	uPA generation	TGFb SMAD3 inh	HepG2 tox	ATXN2 expr inh	ATXN viability	Giardia killer
COc1ccc(C(=O)N(C)Cc2cnn(Cc3ccccc3)c2)cc1S(=O)(=O)N1CCOCC1	2µM*	?	-12.8%	.	i	-3.4
Nc1ccc(C#Cc2ccc3c(=O)c4ccccc4oc3c2)cc1	1.26µM*	-13.9%	-26.3%	21.9%	.	5.0
O=C(NCc1ccc(Cl)nc1)c1csc([C@@H]2C[C@H](O)[C@@H](CO)O2)n1	.	7.9%	8.7%	2.4%	i	.
COc1cc(/C=C/C(C)=O)cc(OC)c1OC	-12.1%	0.0%	18.0%	35.4%	i	5.2
O=S(=O)(c1ccc2c(c1)OCCO2)N1CCC(c2nc3ccc(Cl)cc3[nH]2)CC1	?	?	-50.4%	15.8µM*	?	27.5
COc1cc(OC)c2c(C)cc(=O)oc2c1C(CCN1CCCC(C)C1)c1ccc(N(C)C)cc1 (stereo not given)	.	0.4%	-16.8%	.	.	-16.6
C[C@]12c3[nH]c4ccccc4c3CCN1C(=O)C(CC(=O)NCc1cccc(C(F)(F)F)c1)C[C@@H]2C(=O)N1CCCCC1 (stereo not given in full)	?	11.2µM*	-17.5%	0.0%	?	0.1
Cc1cc(Cl)ccc1Nc1nc(NCc2ccco2)nc2nccnc12	.	1.0%	14.1%	.	.	2.0
COc1ccc(-n2nc(CCC(=O)N(C)O)cc2-c2ccc(Cl)cc2)cc1	.	.	.	?	i	.
O=C(c1cccnc1)C1CCCN(Cc2ccc3c(c2)CN(C(=O)c2cccs2)CCO3)C1 (stereo not given)	.	.	.	.	i	.
CCN(CC)CCNC(=O)c1ccc(NC(=O)Cc2ccc(OC)c(S(=O)(=O)N3CCOCC3)c2)cc1	-7.1%	15.1%	4.2%	9.8%	i	13.1
COc1ccc(CCNC(=O)c2ccc3c(c2)ncn3-c2ccc(C(C)C)cc2)cc1OC	.	?	-37.7%	25.1µM*	?	.
Oc1ccc(-c2n[nH]c(=S)n2-c2ccc3c(c2)OCCO3)c(O)c1	-13.8%	14.1µM*	-47.7%	?	i	-7.5
COc1cc2c(Oc3ccc(NC(=O)C4(C(=O)Nc5ccc(F)cc5)CC4)cc3F)ccnc2cc1OCCCN1CCOCC1	.	.	.	27.3µM*	.	.
CCOc1ccc(NC(=O)CSc2nnc3c(n2)[nH]c2ccc(S(=O)(=O)N4CCCCC4)cc23)cc1	.	.	.	.	.	-22.8
Cc1ccc(Nc2nc(Nc3ccc(Cl)cc3)nc(N3CCOCC3)n2)cc1	.	5.6%	-27.6%	.	.	0.3
CCOC(=O)c1c(CSc2ccsc2)n(C)c2cc(Br)c(O)c(CN(C)C)c12	10.3%	?	10µM*	.	i	1.9
CS(=O)(=O)NCCCNc1ccc(C(F)(F)F)cc1[N+](=O)[O-]	6.0%	-5.7%	7.1%	5.7%	i	-0.4
CNCCNC[C@H](Cc1cccc2ccccc12)NCCc1ccccc1	7.8%	1.9%	-27.5%	-22.4%	i	10.4
Oc1ccc(NCc2ccc(OCc3ccccc3)cc2)cc1	?	15.8µM*	10µM*!	?	?	-13.8
Cc1cc(=O)c2c(C)nn(-c3ccccc3)c2[nH]1	-6.1%	-5.5%	5.62µM*	10.0%	i	5.6
OC1(c2ccccc2)CC(c2ccccc2)c2ccccc2O1 (stereo not given)	-2.6%	?	22.4µM*	?	i	-3.5
Cc1ccc(S(=O)(=O)N2C[C@H]3N(C(=O)OC(C)C)N(C(=O)OC(C)C)C[C@H](OC(=O)NCc4ccccc4)[C@@]3(O)C2)cc1	.	?	-7.0%	-22.2%	?	.
C=CC(=O)Nc1ccc(CN2C(=O)N(c3c(Cl)c(OC)cc(OC)c3Cl)Cc3cnc(NCCCCN(CC)CC)nc32)cc1	?	?	-82.9%	?	11.2µM*	-14.0
CNc1cccc(-c2ccc(C(C)=O)s2)n1	.	25.9%	-7.3%	30.9%	i	.
SMILES	uPA generation	TGFb SMAD3 inh	HepG2 tox	ATXN2 expr inh	ATXN viability	Giardia killer
CCC1CN(CCNC(=O)c2cccc(N3CCCC3=O)c2)Cc2cc(OC)ccc2O1 (stereo not given)	.	.	.	.	i	.
CNC(=O)[C@@H]1C[C@@H](NCc2cccc(Oc3ccccc3)c2)CN1C(C)C	.	.	.	.	i	.
COc1ccc(OC)c(C2CC(=O)c3c([nH]c(C(=O)OCC4CCCCC4)c3C)C2)c1 (stereo not given)	.	9.0%	-31.3%	-0.1%	i	.
Cc1cnc(-n2ncc(C(=O)N(C)C3CCOC3)c2C)nc1-c1ccc(F)cc1 (stereo not given)	.	.	.	.	i	.
c1ccc(N2CCN(c3ncnc4c3nc3n4CCCCC3)CC2)cc1	.	0.0%	-19.6%	?	i	.
COc1ccc(NC(=O)CSc2nc3c(oc4ccccc43)c(=O)n2-c2ccccc2)cc1OC	.	-2.0%	2.6%	-1.8%	17.8µM*	.
CC(C)CC(=O)NCCc1ccncc1	2.7%	-18.1%	2.82µM*	-13.4%	i	-6.9
O=C(/C=C/c1cccc([N+](=O)[O-])c1)Nc1ccc(NC(=O)c2cccs2)cc1	0.8%	9.2%	27.1%	?	?	55.7
O=C(Nc1nccs1)[C@@H]1CC=C[C@@H]2CCN(Cc3ccc(Cl)c(Cl)c3)C(=O)[C@@H]21	.	-23.5%	-21.5%	.	.	.
COc1cccc(-c2cc3c(c(OC)c2)OCCN(Cc2cccn2-c2ccccn2)C3)c1	.	.	.	.	i	.
COc1ccc(C(=O)NC(c2ccccc2Cl)c2cc(Cl)c3cccnc3c2O)cc1 (stereo not given)	.	10µM*	11.2µM*	.	.	-2.5
CCN1CCc2c(sc(-n3cccc3)c2C(C)NC(=O)Nc2ccc(Br)cc2)C1 (stereo not given)	.	10µM*	14.1µM*	.	.	.
CN(Cc1ccco1)C(=O)c1cc(NC(=O)C2CCC2)c2c(c1)nc(-c1ccncc1)n2C	.	.	.	.	i	.
O=C(NC[C@H](O)CO)c1ccncc1Nc1ccc(I)cc1F	.	.	.	2.2%	.	.
O=C1/C(=C/c2ccncc2)SC(=S)N1C1CCS(=O)(=O)C1 (stereo not given)	-12.2%	?	20µM*	-9.8%	?	7.3
Cc1ccc2c(c1)CN(C(=O)CC(c1ccccc1)c1ccco1)CC(C)O2 (stereo not given)	.	.	.	.	i	.
Cc1ccc(OCCN2CCN(C(=O)CCC(=O)Nc3nnc(CC(C)C)s3)CC2)cc1	-3.6%	11.2µM*	-80.0%	-17.2%	i	9.1
CCOC(=O)C1=C[C@]2(CC)CCCN3CCc4c(n1c1ccccc41)[C@@H]32	1.9%	2.6%	-5.6%	30.6µM*!	?	11.4
COc1cccc(-n2c(=O)c3sc4ccccc4c3n(CC(=O)Nc3cccc(Cl)c3)c2=O)c1	.	7.94µM*	-4.9%	2.7%	?	.
COc1cccc(-n2nc(C#N)c(Cl)cc2=O)c1	-11.2%	6.31µM*	17.8µM*	22.4µM*	31.6µM*	-18.9
O=c1c2ccccc2c(-c2n[nH]c(=S)o2)nn1Cc1ccccc1	-7.2%	-0.4%	-4.0%	.	i	-0.7
COc1cccc(CN2C(=O)C(C)Oc3ccccc32)c1 (stereo not given)	1.7%	0.0%	-12.8%	-37.6%	?	3.9
CCN(CC)c1ccc(-c2nnc(SCC(=O)NCc3ccco3)n2CC)cc1	.	-23.4%	-37.7%	.	.	.
CC(C)CS(=O)(=O)c1oc(-c2ccc(F)cc2)nc1S(=O)(=O)c1ccccc1	.	3.16µM*	7.08µM*	.	.	.
